High-throughput results (PubChem)
Compounds with a hit are over-represented: about 2.4% of the library has one in this group of screens.
Cruzain inh noDet – cruzain (T. cruzi) inhibition without detergent; Potency, µM, usual class: inhibitors; purified cruzain, Z-FR-AMC fluorescence, no detergent; 2.3% of 200,000 active; AID 1476; further: nearly all actives have a fitted effect of over 40% in size
Target sequence (P25779 123-467 limits assumed): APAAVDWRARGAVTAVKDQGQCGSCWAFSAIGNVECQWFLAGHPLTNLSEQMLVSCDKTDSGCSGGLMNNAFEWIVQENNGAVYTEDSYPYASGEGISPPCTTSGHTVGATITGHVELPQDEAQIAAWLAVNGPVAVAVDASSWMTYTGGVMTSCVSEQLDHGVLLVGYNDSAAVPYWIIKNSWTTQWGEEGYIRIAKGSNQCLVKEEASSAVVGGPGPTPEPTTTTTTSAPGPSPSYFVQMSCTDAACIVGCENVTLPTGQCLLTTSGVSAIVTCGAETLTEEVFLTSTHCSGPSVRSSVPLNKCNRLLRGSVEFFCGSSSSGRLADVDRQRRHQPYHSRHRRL
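Purified cruzain at 1.5 nM, pre-incubated 15 min with compound at room temperature in 100 mM sodium acetate pH 5.5, 5 mM DTT, 0.00005% Triton X-100. Reaction started with 2 uM Z-FR-AMC; AMC fluorescence increase over 60 s gives rate.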
Cruzain Triton – inhibitors of Trypanosoma cruzi cruzain with detergent; P25779; 0.43% of 200,000 active; purified cruzain, Z-FR-AMC fluorescence, 0.01% Triton; Potency, µM, actives largely listed as inhibitors; further: nearly all actives have a fitted effect of over 40% in size
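Read-out: AMC fluorescence (360 nm excitation, 450 nm emission), four reads over 2 min, first-to-third difference used. Conditions: cruzain 1.5 nM, Z-FR-AMC 2 uM, pH 5.5 acetate, 5 mM DTT, 0.01% Triton X-100.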
Large screens that a line does not name were inactive. The call rests on the fitted dose curve; in most records, active means well fitted curve in the direction sought with a large enough effect; inconclusive means small, poorly fitted or top-dose-only effect, or another doubt; inactive means no such curve, though single readings can be large; an effect the other way counts as inactive or inconclusive.

Cc1nnc2c3ccccc3nc(Nc3cccc(O)c3)n12	none
O=C(NCc1ccc(Cl)cc1)c1cc2ccc3cccnc3c2[nH]1	Cruzain inh noDet 25µM
C/C(CCc1ccc2c(c1)OCO2)=N\N=C(/N)SC1CC(=O)N(c2ccccc2F)C1=O (stereo not given)	Cruzain inh noDet 15.8µM
COc1ccc(NC(=O)CSc2c3c(nc4ccc(Cl)cc24)CCCC3)cc1Cl	none
Cc1cccc(C2=NN(c3ccccc3)[C@@H](C(=O)N3CCOC3=O)[C@@H]2C)c1	none
COc1ccc(Br)cc1CNC(=O)c1ccc2c(c1)N(Cc1ccc(C)cc1)CCS2	Cruzain inh noDet 10µM
O=c1cc(-c2cccs2)oc2ccc(Cl)cc12	none
O=C(CCC1CCCC1)Nc1nnc(-c2ccc3c(c2)OCO3)s1	Cruzain inh noDet 10µM
CCCC(=O)OC1(C(=O)CO)CCC2C3CCC4=CC(=O)CCC4(C)C3C(O)CC21C (stereo not given)	Cruzain inh noDet inconclusive
COc1ccccc1C1OC(=O)CC1C(=O)OC[C@@H]1CCCN2CCCCC12 (stereo not given in full)	none
COc1cc(/C=N/Nc2snc(SC)c2C#N)ccc1O	none
O=C(COc1ccc(Cl)cc1)Nc1nc(-c2ccc(S(=O)(=O)N3CCOCC3)cc2)cs1	Cruzain inh noDet inconclusive
CC(=O)OCCCNc1cc(SCc2ccco2)c2nonc2c1[N+](=O)[O-]	none
C#CCOCCOCCOCCNc1nc(N2CCN(C(=O)Cn3cc(CCCN=C(N)N)nn3)CC2)nc(N2CCN(C(=O)[C@H](C(C)C)n3cc(CCO)nn3)CC2)n1	none
Cc1ccc(-c2nc3cc(C(C)C)ccc3o2)cc1NC(=O)c1cc2ccccc2o1	Cruzain inh noDet inconclusive
COc1ccc(CNC(=O)CCS(=O)(=O)c2cc3c4c(c2)CCN4C(=O)CC3)cc1OC	none
COc1ccc(C(=O)c2sc3nc(C)cc(-c4cccs4)c3c2N)cc1	Cruzain inh noDet inconclusive
COc1cccc(NC(=O)c2oc3ccccc3c2NC(=O)c2ccc(F)c(F)c2)c1	none
COc1ccc(N2C(=O)C(Cl)=C(N3CCN(Cc4ccccc4)CC3)C2=O)cc1	Cruzain Triton 18µM
COC(=O)c1ccc(NC(=S)NC(=O)c2cc(-c3ccccc3)nc3ccccc23)cc1	Cruzain inh noDet 10µM
CCOC(=O)c1cc(S(=O)(=O)N2CCN(c3ccc(C(C)=O)cc3)CC2)[nH]n1	none
Cc1nc(N2CCOCC2)c2c(C(=O)N(C)c3ccccc3)c(C)oc2n1	none
COc1ccc(Cl)cc1C(=O)NNC(=S)NC(=O)c1cc(-c2ccccc2)nc2ccccc12	Cruzain inh noDet 3.16µM
O=C(Nc1ccccc1N1CCN(C(=O)c2ccccc2)CC1)c1cc2ccccc2o1	Cruzain inh noDet 0.159µM
O=C(Oc1ccccc1)N1CCC2(CC1)CCN(c1ccccn1)CC2	none
c1ccc(-c2ccc(CN3C[C@@H]4C(c5ccccc5)C5(c6ccccc6)CC4(C5)[C@H]3c3ccccc3)cc2)cc1 (stereo not given in full)	none
CCOc1ccc(CCNC(=O)c2nn(C)c3c2CSc2ccc(C)cc2-3)cc1OCC	none
O=c1cc(CSc2nnnn2-c2ccccc2)nc2nc[nH]n12	none
Cc1ccc(C)c(NC(=O)Cn2c(=O)n(Cc3ccc4c(c3)OCO4)c(=O)c3ccc(C(=O)NC4CCCCC4)cc32)c1	none
COc1ccc(S(=O)(=O)N2CCN(C)CC2)c2ccccc12	none
CCOC(=O)c1ccc(N2C(=O)c3n[nH]c(-c4ccco4)c3C2c2ccc(OCC)cc2)cc1 (stereo not given)	none
Oc1ccc(C=Nc2cccc3ncccc23)c(O)c1	none
C/C(=N/NS(=O)(=O)c1ccc(Cl)cc1)c1cccc(NC(=O)c2ccc(Cl)cc2Cl)c1	Cruzain inh noDet 25.1µM
CCN(C(=O)Cn1c(=O)n(Cc2ccc3c(c2)OCO3)c(=O)c2ccc(C(=O)NC3CCCCC3)cc21)c1cccc(C)c1	Cruzain inh noDet 32µM
O=C(NC(=S)Nc1nc(-c2ccc(Br)cc2)cs1)c1cccnc1	Cruzain inh noDet 4µM
CCOC(=O)c1ccc(N2C(=O)c3[nH]nc(-c4ccc(OC)cc4)c3C2c2ccc(C)cc2)cc1 (stereo not given)	Cruzain inh noDet 25µM
CCC(=O)N1c2ccc(S(=O)(=O)CCC(=O)N3CCN(c4ccc(F)cc4)CC3)cc2CC1C (stereo not given)	none
COc1cccc(Nc2ncc3nc(-c4cccs4)c(=O)n(-c4ccccc4)c3n2)c1	Cruzain inh noDet 6.3µM
CC(C)C[C@H](N)c1nnc(SCc2ccc(Cl)cc2Cl)o1	none
CCN1CCc2nc(NC(=O)C(c3ccccc3)c3ccccc3)sc2C1	none
Cc1ccc(-c2nc3ccccc3[nH]2)cc1NC(=O)c1ccc2c(c1)OCO2	Cruzain inh noDet inconclusive
COC(=O)[C@@]1(Cc2ccccc2)[C@H]2c3cc(C(=O)N4CCCC4)[nH]c3C[C@H]2CN1C(=O)c1ccccc1	none
COc1cc2c(cc1NC(=O)CSc1nnnn1-c1ccccc1)oc1ccccc12	Cruzain inh noDet 32µM
O=C(NC(=S)Nc1cc(-c2nc3ccccc3[nH]2)ccc1Cl)c1ccc2c(c1)OCO2	Cruzain inh noDet 32µM, Cruzain Triton 18µM
CCOc1ccccc1CNC(=O)C1CCN(c2nc3ccccc3nc2C(F)(F)F)CC1	none
COc1ccc(NC(=O)CSc2nc(-c3cccs3)cc(C(F)(F)F)n2)c(OC)c1	none
COc1ccc(NC(=O)Cn2c(=O)n(Cc3ccco3)c(=O)c3cc(OC)c(OC)cc32)cc1	none
Cc1cccc(-c2nc(S(=O)(=O)c3ccc(F)cc3)c(N3CCN(c4ccccc4)CC3)o2)c1	none
CN(C)C(=O)c1ccc(-c2nc(NCc3cccs3)c3ccccc3n2)cc1	none
CCCCOC(=O)CCn1[nH]c(=O)c2ccccc2c1=O	none
Nc1cccc(-c2nc3ccc(N)cc3s2)c1	none
COc1ccc(Oc2ncc3nc(-c4ccc(Cl)cc4)c(=O)n(C)c3n2)cc1	none
COc1ccccc1CNC(=O)c1ccc(N2CCCC2)c(NC(=O)NCCC(C)C)c1	none
O=C(c1ccc2c(c1)N(Cc1cccc(Cl)c1)C(=O)c1ccccc1S2(=O)=O)N1CCN(c2cccc(C(F)(F)F)c2)CC1	Cruzain inh noDet 5µM
CC(C)C(NS(=O)(=O)c1ccc2c(c1)oc(=O)n2C)C(=O)NCc1ccccc1 (stereo not given)	none
O=C1c2cccc(O)c2C(=O)c2c(O)cccc21	none
COc1ccc(C2=Nc3cccc4cccc(c34)N2)cc1	Cruzain inh noDet 3.2µM
CCc1ccc(NC(=O)c2sc3nc(C)c(C(=O)Nc4ccc(C)cc4C)c(-c4ccco4)c3c2N)cc1	Cruzain inh noDet inconclusive
CCOC(=O)c1c(NC(=O)c2cc(OC)c(OC)c(OC)c2)sc2c1CCCC2	none
COc1ccc(CN2C(=O)N(c3cccc(C)c3)C(=O)C2CC(=O)Nc2ccc(F)cc2)cc1OC (stereo not given)	none
CC1=Nc2cc(C(=O)NCCc3ccc(Cl)cc3)ccc2Sc2ccc(C)cc21	Cruzain inh noDet 10µM
COc1cc(C2C(C#N)=C(N)Oc3c2ccc2ccccc32)ccc1OCC(=O)Nc1ccccc1C (stereo not given)	Cruzain inh noDet 13µM
COCCn1c(=O)c(CCc2ccccc2)nc2cnc(N(C)C)nc21	Cruzain inh noDet inconclusive
COc1ccc(S(=O)(=O)N(C)c2ccc(OCC(=O)Nc3cc(C)on3)cc2)cc1	none
CC(C)C[C@@H](CC(=O)N[C@@H](CCCN)CC(=O)N[C@@H]1CCNC[C@H]1C(=O)N[C@H](CC(=O)N[C@@H](CCC(=O)O)CC(=O)O)Cc1c[nH]c2ccccc12)NC(=O)[C@@H]1CCCC[C@H]1N	none
CCOC(=O)/C=C/C(=O)OCC(=O)Nc1ccc(OC)c(Cl)c1	Cruzain inh noDet 16µM, Cruzain Triton 13µM
O=C(NC(=S)Nc1ccc2c(c1)C(=O)c1ccccc1C2=O)c1ccc(F)cc1	Cruzain inh noDet 3.98µM
S=C(NCc1ccc2c(c1)OCO2)Nc1ccc(-c2nc3ccccc3[nH]2)cc1	Cruzain inh noDet 20µM
O=C(NCc1cn2ccsc2n1)c1cccc(C(F)(F)F)c1	none
COC(=O)c1nn(-c2ccccc2)c(Cl)c1/C=N/OCc1ccc(Cl)cc1Cl	none
